Measured values published in PubChem BioAssay (Tox21).
Unmarked numbers belong to inactive results. Active and inactive are the calls of the source. The call rests on the fitted dose curve.

target: Estrogen receptor (Homo sapiens) (UniProt P03372); assay: qHTS assay to identify small molecule agonists of the estrogen receptor alpha (ER-alpha) signaling pathway in the presence of an antagonist (AID 1259383); details: VM7Luc4E2 cells, ERE-luciferase, +ICI-182,780, 22 h; series mostly up to 92.4 µM; activation: at the top concentration; further: nearly all actives have a fitted effect of over 15% in size; on activation: top concentration of the series differs between compounds
Sequence (P03372 whole entry, looked up): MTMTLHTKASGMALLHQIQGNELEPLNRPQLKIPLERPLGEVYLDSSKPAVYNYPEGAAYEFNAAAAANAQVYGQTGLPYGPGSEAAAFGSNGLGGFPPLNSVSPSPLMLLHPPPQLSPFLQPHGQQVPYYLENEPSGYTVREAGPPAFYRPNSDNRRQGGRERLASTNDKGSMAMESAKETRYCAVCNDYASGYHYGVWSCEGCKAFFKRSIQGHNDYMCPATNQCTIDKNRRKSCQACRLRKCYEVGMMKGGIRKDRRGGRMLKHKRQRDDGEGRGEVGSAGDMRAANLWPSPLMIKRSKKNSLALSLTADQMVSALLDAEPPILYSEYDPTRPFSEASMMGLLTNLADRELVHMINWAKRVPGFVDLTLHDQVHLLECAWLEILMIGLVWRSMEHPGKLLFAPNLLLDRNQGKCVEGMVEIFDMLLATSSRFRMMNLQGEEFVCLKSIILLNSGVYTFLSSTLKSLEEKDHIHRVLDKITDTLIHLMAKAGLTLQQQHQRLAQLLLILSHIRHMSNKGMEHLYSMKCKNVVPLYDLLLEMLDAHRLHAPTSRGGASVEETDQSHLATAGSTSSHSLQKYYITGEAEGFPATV
Source text: National Center for Advancing Translational Sciences [NCATS] NIH Chemical Genomics Center [NCGC] U.S. Environmental Protection Agency [EPA] National Institutes of Environmental Health Sciences [NIEHS] National Toxicology Program [NTP] Assay overview: Estrogen receptor (ER), a member of nuclear hormone receptor plays an important role in development, metabolic homeostasis and reproduction. Two subtypes of ER, ER-alpha and ER-beta, have similar expression patterns with some uniqueness in both types. Endocrine disrupting chemicals (EDCs) and their interactions with steroid hormone receptors like ER causes disruption of normal endocrine function. Therefore, it is important to understand the effect of environmental chemicals in ER signaling pathway. For identifying ER agonists, VM7Luc4E2 cell line has been used in the current assay. VM7Luc4E2 cell line (provided by Denison MS, University of California) endogenously expresses full-length ER-alpha and is stably transfected with a plasmid containing four estrogen responsive elements (ERE) upstream of a luciferase reporter gene. This current screening for measuring luciferase reporter gene activity using VM7Luc4E2 cells against Tox21 10K library collection is a confirmation study on agonist mode screening in presence of ER-antagonist (ICI-182,780) at 10.0nM final concentration.
Assay Protocol Summary: VM7Luc4E2 cells were cultured in phenol red free assay medium containing 10% charcoal stripped FBS for 5 days prior to the assay. The cells were dispensed at 4,000 cells in 4uL of assay medium per well into white wall/solid-bottom 1536-well plates (Corning Life Sciences, Corning, NY) using a Multidrop Combi (Thermo Fisher Scientific Inc., Waltham, MA) dispenser. After the assay plates were incubated at 37C and 5% CO2 for 24hr, 1uL of 10.0nM (final concentration) ICI-182,780 or assay buffer was added using two separate tips of Flying Reagent Dispenser (FRD, Aurora Discovery, San Diego, CA). Then 23nL of compounds dissolved in DMSO at 15 concentrations and positive controls or DMSO only was transferred to the assay plates by a Pintool station (Wako, San Diego, CA). The assay plates were incubated at 37C and 5% CO2 for 22hr. For luciferase read, 4uL/well ONE-Glo reagent (Promega Corporation, Madison, WI) was added to each well using FRD and after 30min incubation at room temperature, luminescence signal was measured on ViewLux plate reader (PerkinElmer, Shelton, CT).
On the % scale 0 is the no-effect control and ±100 the full control effect; potency means the concentration at half of the fitted maximal effect.

SMILES | activation | Potency
C=COCCCl | -0.385% | –
Oc1cccc(-c2ccccc2)c1 | 12.8% | –
S=C=Nc1cccc2ccccc12 | -12.2% | –
Oc1c(Br)c(Br)c(Br)c(Br)c1Br | -10.9% | –
O=C(O)c1cc[c]([Hg][Cl])cc1 | -0.128% | –
CCCCCCCCCCCCCN1CC(C)OC(C)C1 (stereo not given) | 0.0649% | –
Oc1ccc(C2(c3ccc(O)cc3)c3ccccc3-c3ccccc32)cc1 | -5.7% | –
O=C(NC(=O)c1c(F)cccc1F)Nc1cc(Cl)c(OC(F)(F)C(F)F)c(Cl)c1 | 11.6% | –
CC(=O)c1ccc(-c2ccccc2)cc1 | 9.98% | –
O=[N+]([O-])c1cc(C(F)(F)F)c(Cl)c([N+](=O)[O-])c1Cl | -7.92% | –
CCCCCCCCCCBr | -2.05% | –
CC[C@H](C)[C@H]1O[C@]2(C=C[C@@H]1C)C[C@@H]1C[C@@H](C/C=C(\C)[C@@H](O[C@H]3C[C@H](OC)[C@@H](O[C@H]4C[C@H](OC)[C@@H](O)[C@H](C)O4)[C@H](C)O3)[C@@H](C)/C=C/C=C3\CO[C@@H]4[C@H](O)C(C)=C[C@@H](C(=O)O1)[C@]34O)O2 | -14.9% [at 42.5 µM] | –
COc1ccc(OC)c(C=O)c1 | -1.3% | –
CC(C)OS(C)(=O)=O | -0.66% | –
O=C1NCN(c2ccccc2)C12CCN(CC1COc3ccccc3O1)CC2 (stereo not given) | -1.38% [at 42.5 µM] | –
CC(C)CCCCCOC(=O)c1ccccc1C(=O)OCCCCCC(C)C | 0.0148% | –
O=C/C(Cl)=C(/Cl)C(=O)O | – | inactive
Oc1ccccc1Br | 0.847% | –
CCc1cc(C)cc(CC)c1-c1c(OC(=O)C(C)(C)C)n2n(c1=O)CCOCC2 | -1.52% | –
Cc1cc(Cl)ccc1O[C@H](C)C(=O)O | -0.784% | –

SMILES | activation | Potency
N#CCc1ccc(Cl)cc1 | -0.548% | –
CC(C)CC(C)N (stereo not given) | -0.612% | –
CCOc1cc(C(C)(C)C)ccc1C1COC(c2c(F)cccc2F)=N1 (stereo not given) | 0.785% [at 42.5 µM] | –
Nc1c(Oc2ccccc2)cc(O)c2c1C(=O)c1ccccc1C2=O | – | 1880 nM (active)
Cc1cc(C)cc(OP(=O)(Oc2cc(C)cc(C)c2)Oc2cc(C)cc(C)c2)c1 | -0.539% | –
CCOCn1c(-c2ccc(Cl)cc2)c(C#N)c(Br)c1C(F)(F)F | -15.6% | –
COC[C@H](C)N(C(=O)CCl)c1c(C)csc1C | 0.256% | –
CCCCOCN(C(=O)CCl)c1c(CC)cccc1CC | -2.98% | –
Cc1cc(SCc2sc(-c3ccc(C(F)(F)F)c(F)c3)nc2C)ccc1OCC(=O)O | 4.35% | –
CC(C)(C)C(O)/C(=C\c1ccc(Cl)cc1Cl)n1cncn1 (stereo not given) | -2.69% | –
O=C(O)COc1nc(Cl)c(Cl)cc1Cl | -2.05% | –
[Hg+2].[I-].[I-] | -14.5% | –
ClC1=C(Cl)[C@]2(Cl)[C@@H]3[C@@H](Cl)[C@H](Cl)C[C@@H]3[C@@]1(Cl)C2(Cl)Cl | 0.0973% | –
Oc1ccc(I)cc1 | 0.704% | –
ClC1=C(Cl)C2(Cl)C3C(Cl)C(Cl)CC3C1(Cl)C2(Cl)Cl (stereo not given) | – | inactive
Fc1cccc(Cl)c1CCl | -0.684% | –
CCCCN(CCCC)C(=S)[S-].CCCCN(CCCC)C(=S)[S-].[Zn+2] | -15.6% | –
C[C@]12CC[C@H]3[C@@H](CCC4=CC(=O)CC[C@@]43C)[C@@H]1CC[C@@H]2O | 14.1% | –
CC(C)(C)c1ccc(CSc2cnn(C(C)(C)C)c(=O)c2Cl)cc1 | -16.8% | –
CC(C)(C)c1cc([N+](=O)[O-])cc(C(C)(C)C)c1O | -13.5% | –
